Hit rate of the full screen: of about 360,000 compounds, about 25,000 (6.9%) were called active. A call without a number means that no potency is given here. Not shown: some 9% with an inconclusive outcome. Calls follow the shape of the dose curve; as a rule, active = well fitted inhibition curve with a large enough effect; inconclusive = small, poorly fitted or top-dose-only effect; inactive = flat fitted curve, though single readings scatter. This excerpt belongs to a sample that is enriched for actives.
Each compound was assayed against Luciferin 4-monooxygenase (Photinus pyralis) (UniProt P08659) (assay: qHTS profiling assay for firefly luciferase inhibitor/activator using purifed enzyme and Km concentrations of substrates (counterscreen for miR-21 project)). Conditions: purified FLuc, luminescence inhibition; series mostly up to 57.5 µM.
Procedure, shortened: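 Biochemical qHTS of compounds, final roughly 60 µM downward over six points, against 10 nM purified firefly luciferase using Km concentrations of substrates (10 uM D-luciferin, 10 uM ATP) in Tris acetate pH 7.5 buffer; luminescence output.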
Also: nearly all actives have a fitted effect of over 55% in size.
Potency is read from the fitted curve at half-maximal effect.

Luciferin 4-monooxygenase (Photinus pyralis), sequence (P08659 whole entry, looked up): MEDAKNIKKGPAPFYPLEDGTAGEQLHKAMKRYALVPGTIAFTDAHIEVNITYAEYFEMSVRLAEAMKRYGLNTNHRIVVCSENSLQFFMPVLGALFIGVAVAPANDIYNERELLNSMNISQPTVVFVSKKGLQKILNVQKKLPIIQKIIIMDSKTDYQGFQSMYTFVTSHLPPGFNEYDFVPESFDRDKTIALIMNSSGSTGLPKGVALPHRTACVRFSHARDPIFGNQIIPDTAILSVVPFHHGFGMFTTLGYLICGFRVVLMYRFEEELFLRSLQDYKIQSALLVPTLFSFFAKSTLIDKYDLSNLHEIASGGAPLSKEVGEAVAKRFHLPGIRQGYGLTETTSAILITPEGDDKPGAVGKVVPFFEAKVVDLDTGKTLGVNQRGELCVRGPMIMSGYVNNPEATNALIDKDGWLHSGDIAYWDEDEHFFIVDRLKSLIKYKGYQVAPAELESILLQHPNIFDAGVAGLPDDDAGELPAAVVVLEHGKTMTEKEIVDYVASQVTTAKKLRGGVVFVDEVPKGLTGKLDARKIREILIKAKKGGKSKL

Row | SMILES | Potency
1 | COc1cc(-c2nnc(NC(=O)C3=COCCO3)o2)cc(OC)c1OC | inactive
2 | O=C(/C=C/c1ccccc1)Nc1nnc(SCC(=O)c2ccc3ccccc3c2)s1 | inactive
3 | COc1cc(Nc2nc3ccc(Cl)cc3n3cnnc23)cc(OC)c1OC | inactive
4 | COc1ccc(CCNC(=O)CCc2c(C)nc3c(c(C)nn3-c3ccc(C)c(C)c3)c2C)c(OC)c1OC | inactive
5 | O=C(CN1C(=O)NC2(CCOc3ccccc32)C1=O)NCc1ccc(F)cc1 (stereo unspecified) | inactive
6 | Cc1ccn2c(=O)c(C(=O)NCCC3=CCCCC3)c(O)nc2c1 | inactive
7 | CCOC(=O)c1c(/N=C/C2C(=O)CC(C)(C)CC2=O)sc(C)c1C | inactive
8 | Cc1ccc2c(c1)-c1c(cnn1CC(=O)Nc1ccccc1C#N)CO2 | inactive
9 | COc1ccccc1C(=O)Nc1ccc(OCc2nnc3c4ccccc4c(C)nn23)cc1 | 4.26 µM (active)
10 | Cc1c(Cl)cccc1NC(=O)Nc1ccc(C(=O)N2CCCC2)cc1 | 5.36 µM (active)
11 | CCOc1ccc(NC(=O)CN(C)C(=O)CSc2ccccc2)cc1OCC | inactive
12 | O=C1N=C(N2CCc3ccccc3C2)S/C1=C\c1ccc(O)cc1 | 16.9 µM (active)
13 | Cc1cccc(N2CCN(C(=O)c3ccc(Nc4nc5ccccc5n5nnnc45)cc3)CC2)c1C | inactive
14 | CSc1nnc(NC(=O)c2nc(S(=O)(=O)Cc3ccc(C)cc3)ncc2Cl)s1 | inactive
15 | CS(=O)(=O)N1CCN(C(=O)c2cc3ccccc3oc2=O)CC1 | inactive
16 | CS(=O)(=O)Nc1cccc(-c2cn3ccccc3n2)c1 | 23.9 µM (active)

Row | SMILES | Potency
17 | COc1cc(OC)cc(C(=O)OCC(=O)Nc2sccc2C(N)=O)c1 | 15.1 µM (active)
18 | CC(C(=O)NC1CCCC1)N1CCN(S(=O)(=O)c2ccccc2Cl)CC1 (stereo unspecified) | inactive
19 | O=C(NCc1ccccc1)C(=O)NCC1OCCN1S(=O)(=O)c1ccc(Br)cc1 (stereo unspecified) | inactive
20 | O=C(COC(=O)C1(c2ccc(F)cc2)CCCC1)N1CCNC1=O | inactive
21 | CCc1ccccc1OCC(=O)Nc1ccc(C)c(S(=O)(=O)N2CCCCCC2)c1 | inactive
22 | Cc1ccc(-n2nnnc2CNC(=O)c2ccccc2C)cc1C | inactive
23 | O=C(OCC(O)C(O)COC(=O)c1ccccc1)c1ccccc1 (stereo unspecified) | inactive
24 | Cc1c(Cl)cccc1NC(=O)Cn1cc(C(=O)c2cccs2)c2ccccc21 | inactive
25 | Cc1cc(C)c(NC(=O)CN2C(=O)c3cccnc3Oc3ccc(Cl)cc32)c(C)c1 | inactive
26 | CCN(CC)CC(=O)Nc1nn(-c2ccccc2)nc1C(N)=O | inactive
27 | CSc1ncc(Cl)c(C(=O)Nc2ccc(S(=O)(=O)N3CCCC(C)C3)cc2)n1 (stereo unspecified) | inactive
28 | COc1cccc(OCC(O)CNC(=O)c2oc3c(C)c(C)ccc3c2C)c1 (stereo unspecified) | inactive
29 | Cc1ccn2c(Nc3ccc4c(c3)OCCO4)c(-c3ccc(C)s3)nc2c1 | 8.49 µM (active)
30 | COc1ccc(NC(=O)C(c2ccccc2)N2Cc3ccccc3C2=O)cc1 (stereo unspecified) | inactive
31 | CC(C)c1ccc(NC(=O)COC(=O)c2ccc(CN3CCCC3=O)cc2)cc1 | inactive

— PubChem BioAssay AID588342 (National Center for Advancing Translational Sciences (NCATS), 2011)
